Most compounds without a hit are left out; they make up all but 3.6% or so of the library.
NRP1-CendR mod – modulators of CendR peptide binding to human neuropilin-1; AID 602438; 0.85% of 360,000 active; FAM-RPARPAR peptide binding to NRP-1, fluorescence polarization; inhibition, % at 25 µM;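 active = inhibition or corrected inhibition above about 18%, plus a signal ratio from 0.5 to 1.5, limit read from the data, passing the limit was not always enough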
NadD block – NadD (S. aureus) enzyme inhibition. purified NadD enzyme, colorimetric absorbance read-out. 0.78% of 360,000 active. inhibition, % at 20 µM; in the data active = inhibition above about 26%
FAS-TE inh – blocks the thioesterase domain of human fatty acid synthase; recombinant FAS-TE, OMFH fluorogenic substrate, fluorescence endpoint; 0.67% of 360,000 active; inhibition, % at 15 µM; AID 602261;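 active = compounds whose normalised, plate-corrected inhibition of enzyme fluorescence in the single-dose primary screen is 50% or more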;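 note: 0% = DMSO with enzyme and 100% = substrate without enzyme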
Myeloid diff MLP – myeloid differentiation induction | ER-HoxA9 myeloid progenitors, lysozyme-GFP differentiation, flow cytometry | calls only at 10 µM | 1% of 360,000 active | AID 624256;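 active = normalized GFP-positive differentiation at or above the plate's own cutoff, the solvent-only control mean plus 3 SD; inconclusive = no clear call, values can overlap the other calls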;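 note: cells exposed to compound for four days before flow analysis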
CRFBP-R2 block – CRF-BP/CRF-R2 complex antagonism; HEK293 CRF-R2/CRF-BP, CRF-induced calcium fluorescence; inhibition, % at 11.8 µM; 0.59% of 350,000 active;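 active = inhibition of the ligand-induced calcium signal above about 50% at the single tested concentration, limit read from the data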
Myeloid diff CP1 – myeloid differentiation induction; ER-HoxA9 myeloid progenitors, GFP/Mac1 double-positive flow; shares compounds with Myeloid diff MLP; calls only; 2% of 2,300 active;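 active = share of green or green-and-red cells above 9 and 9% in run 1 or 4 and 3% in run 2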
GFP autofluor – compound fluorescence in myeloid differentiation counter-screen | shares compounds with Myeloid diff MLP | 7.4% of 2,300 active | fluorescence response, % (no concentration beside the values) | ER-HoxA9 myeloid progenitors, no estrogen, GFP autofluorescence flow cytometry; vehicle wells 0%, positive control 100%;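 active = over 5% cells positive for green fluorescent reporter, or over 2% positive for both it and APC stain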;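 note: range taken on the double positive population between DMSO and positive control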
* marks the source's active call; other numbers are inactive results; i = inactive; ? = inconclusive; / = not tested or not shown; + = active, no number; ! = a repeat was not active.

SMILES | NRP1-CendR mod | NadD block | FAS-TE inh | Myeloid diff MLP | CRFBP-R2 block | Myeloid diff CP1 | GFP autofluor
Cc1ccc(C(=O)ON=C2CCN(S(=O)(=O)c3ccccc3)CC2)cc1 | -6 | 2 | 9 | i | 6 | i | 0
CCN(CC)Cc1cc(Oc2ccc(O)c(CN(CC)CC)c2)ccc1O | 9 | 7 | 0 | i | / | / | /
C=CCNc1ncnc2c1ncn2[C@H]1CN(CCN2CCOCC2)C[C@@H](CO)O1 | -7 | 2 | -6 | i | / | / | /
Cc1ccc([C@H]2N[C@]3(CCCN(Cc4ccc(F)cc4)C3=O)[C@H]3C(=O)N(Cc4ccccc4)C(=O)[C@@H]23)cc1 | 2 | 10 | 21 | i | -4 | / | /
CCn1c(SCC(=O)Nc2oc(-c3ccccc3)c(-c3ccccc3)c2C#N)nnc1-c1ccncc1 | -10 | 17 | 7 | i | 7 | / | /
Cc1ccc(S(=O)(=O)N(C)C[C@@H]2OCc3cn(nn3)CCCC(=O)N([C@@H](C)CO)C[C@H]2C)cc1 | -4 | 2 | -10 | i | 9 | i | 0
COc1cc(NC(=O)COC(=O)/C=C/c2ccccc2Cl)cc(OC)c1 | 0 | -11 | 23 | i | -23 | i | 0
O=C(CSc1nc(-c2ccccc2Cl)ns1)Nc1ccc2c(c1)OCO2 | 0 | -8 | 18 | + | 18 | i | 0
CCCCN(C)C(=O)Cn1nc(Cc2ccncc2)c2ccccc2c1=O | -5 | -1 | -6 | i | 6 | / | /
COC(=O)c1cc2oc3ccccc3c2n1CC(=O)N1CCCc2ccccc21 | 12 | 4 | 4 | + | -1 | i | 0
c1ccc(CNc2ncnc3scc(-c4cccs4)c23)nc1 | 2 | -6 | 2 | i | -5 | i | 1
CCC(C)Nc1nc2c(c(=O)[nH]c(=O)n2C)n1CCC(C)C (stereo not given) | -13 | 3 | -1 | + | -5 | i | 1
O=C(O)CN(c1ccccn1)S(=O)(=O)c1ccc(Cl)cc1 | 7 | 2 | -3 | + | -6 | i | 1
COc1ccccc1N(CC(=O)N/N=C(\C)c1ccc(F)cc1)S(=O)(=O)c1ccccc1 | 0 | 5 | 4 | i | 7 | / | /
CSCCC(NS(=O)(=O)/C=C/c1ccccc1)C(=O)O (stereo not given) | 3 | -2 | -2 | i | -22 | / | /
CCC(c1nnc(SCC(=O)NC23CC4CC(CC(C4)C2)C3)o1)N(C)C (stereo not given) | 8 | 7 | -7 | + | 2 | i | 0
O=C(Cn1c(=O)n(Cc2ccc(F)cc2)c(=O)c2ccccc21)NCC1CCCO1 (stereo not given) | -1 | 4 | 0 | i | -1 | / | /
Cc1cc(C)cc(N2C(N)=NC(N)=NC2c2ccccc2F)c1 (stereo not given) | -9 | 0 | -3 | i | 8 | i | 0
Cc1ccc(C=Nc2ccc(N(C)C)cc2)o1 | 3 | 1 | -8 | i | 0 | i | 0
C#CCCc1ccccc1/C=[N+](/C)[O-] | -10 | 8 | -9 | i | 6 | / | /
COc1ccc(N2CCN(C(=O)CNC(=O)c3ccccc3Cl)CC2)cc1 | 13 | 9 | -2 | i | -7 | / | /
Cn1c(=O)c2cc(S(=O)(=O)NC(Cc3ccccc3)C(=O)NCc3ccco3)ccc2n(C)c1=O (stereo not given) | 3 | 7 | 0 | i | -4 | i | 0
CCOC(=O)C1(CC2CC2)CCN(C(=O)c2cccnc2C)CC1 | 2 | 5 | -2 | i | -5 | i | 0
CC(C(=O)N1CCCCC1)N(C)CC(=O)Nc1cccc(F)c1 (stereo not given) | / | / | / | / | -4 | / | /
CC1CCN(c2ccc(/C=C(\C#N)c3nn(-c4ccccc4)c(N)c3C#N)cc2[N+](=O)[O-])CC1 | -4 | 18 | 18 | i | -6 | / | /
SMILES | NRP1-CendR mod | NadD block | FAS-TE inh | Myeloid diff MLP | CRFBP-R2 block | Myeloid diff CP1 | GFP autofluor
COc1ccccc1-n1c(CNc2ccc(F)cc2)nnc1SCC(=O)Nc1cc(C)on1 | 3 | 15 | -3 | i | -8 | i | 0
CC(=O)NC/C(C)=N\Nc1ccc([N+](=O)[O-])cc1 | -16 | 2 | -45 | + | -6 | i | 49*
O=C(Cn1cccc1C(=O)c1ccccc1)NCc1cccs1 | -20 | 3 | 0 | i | -2 | i | 0
Cc1cc(=O)n2c3ccccc3n(CC(O)CN3CCCCC3)c2c1C#N (stereo not given) | 8 | -1 | -6 | + | 17 | i | 0
COc1ccc(OC)c(-c2csc(NC(=O)Cc3cccs3)n2)c1 | 2 | 4 | 17 | + | 28 | i | 0
O=C(Nc1ccncc1)c1ccc(Cl)c(S(=O)(=O)N2CCc3ccccc32)c1 | -7 | 4 | 12 | i | -14 | i | 1
Oc1ccc(N=Nc2c(O)ccc3ccccc23)cc1 | -19 | -3 | 31 | ? | -37 | / | /
Cc1cc2cc(C(c3nnnn3CC3CCCO3)N3CCCc4ccccc43)c(=O)[nH]c2cc1C (stereo not given) | -19 | 9 | 15 | i | -33 | i | 0
Cc1cc(C)c2cc3c(N)c(C(=O)N4CCOCC4)sc3nc2c1 | -11 | 9 | -3 | i | -30 | / | /
O=C(Nc1ccc(F)cc1)c1cccc(N2C(=O)C3C4C=CC(C4)C3C2=O)c1 (stereo not given) | 7 | 0 | -4 | + | -6 | i | 0
Cc1ccc(/C=N/NC(=O)c2cc3c(s2)CCCC3)o1 | -6 | -4 | 0 | i | -16 | i | 0
Cc1ccc(Nc2c(-c3ccccn3)nc3cc(C)ccn23)cc1 | 7 | 6 | -12 | i | -8 | i | 0
CC1=C/C(=C\c2ccc(Br)o2)C(=O)O1 | -16 | -4 | -12 | i | 1 | / | /
NNc1cc([N+](=O)[O-])cc2c1C(=O)N(Cc1ccccc1)S2=O (stereo not given) | 0 | 17 | -2 | i | 0 | / | /
Cc1cccc(Cl)c1OCCCCn1ccnc1 | 6 | -1 | 0 | + | -7 | i | 0
CC[C@@]1(C(=O)OC)N[C@H](CN(C)C(=O)C2CCCCC2)[C@@H]2C(=O)N(C)C(=O)[C@@H]21 | -1 | 3 | -9 | i | 10 | i | 0
COc1ccc(N2CCN(C(=O)c3ccc(NS(=O)(=O)c4cccc(F)c4)cc3)CC2)cc1 | 13 | -6 | 0 | i | 10 | i | 1
COc1ccc2nc(-c3ccc(F)cc3)sc2c1 | -5 | -9 | 5 | i | 5 | / | /
O=C(O)c1cccc2c1C(=O)c1ccc(-c3ccc(F)cc3OCc3ccccc3)cc1S2(=O)=O | -15 | 14 | 7 | i | -24 | / | /
COc1ccc(NC(=O)c2ccc([N+](=O)[O-])s2)c([N+](=O)[O-])c1 | 2 | 12 | 1 | i | 4 | i | 0
O=C(NCc1ccncc1)C1CCN(S(=O)(=O)c2ccccc2)CC1 | 4 | -6 | -6 | i | 1 | / | /

Bioassay records deposited in PubChem by several laboratories.
